ALDH1A1 block – ALDH1A1 (human) enzyme inhibition | P00352 | Purified ALDH1A1, NADH fluorescence, propionaldehyde substrate | Potency, µM (series often up to 75.3 µM), for the others: at the top dose activity, negative = inhibition, actives largely listed as inhibitors | 7.3% of 220,000 active | AID 1030;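 also: potency is read from the fitted curve at half-maximal effect; plate controls were no enzyme wells and a reference inhibitor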
Target sequence (P00352 whole entry, looked up): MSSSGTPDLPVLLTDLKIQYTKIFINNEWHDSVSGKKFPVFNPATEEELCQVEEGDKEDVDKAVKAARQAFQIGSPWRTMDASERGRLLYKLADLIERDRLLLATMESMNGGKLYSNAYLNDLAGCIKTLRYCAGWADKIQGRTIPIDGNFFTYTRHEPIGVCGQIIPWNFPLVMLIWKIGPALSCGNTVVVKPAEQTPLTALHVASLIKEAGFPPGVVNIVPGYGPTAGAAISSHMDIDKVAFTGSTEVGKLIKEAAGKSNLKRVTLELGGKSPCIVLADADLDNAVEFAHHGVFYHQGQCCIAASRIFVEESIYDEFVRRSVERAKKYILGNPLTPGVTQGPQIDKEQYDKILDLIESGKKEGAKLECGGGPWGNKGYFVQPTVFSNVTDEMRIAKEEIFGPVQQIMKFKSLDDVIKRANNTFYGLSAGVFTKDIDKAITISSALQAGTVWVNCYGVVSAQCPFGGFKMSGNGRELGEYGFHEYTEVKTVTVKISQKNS
PNC inhibitor – perinucleolar compartment assembly inhibition. PC3M PTB-GFP, PNC prevalence imaging, 16 h; active compounds read low. activity change (PNC), negative = inhibition, % at 10 µM. 3.1% of 140,000 active. AID 2417;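 active = readout at or below -70, meaning at least 70% loss of cells showing the perinucleolar compartment, a nuclear body marking cancer cells; inconclusive = readout between -30 and a set limit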;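 also: plate controls were DMSO wells for no effect and camptothecin positive control wells for full effect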
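PC3M cells stably expressing PTB-GFP, 750–1000 cells/well, treated 16 h at 37 °C with compound (23 nl of library stock), in duplicate. After paraformaldehyde fixation and Hoechst stain, imaged at 20x; PNC prevalence scored by image analysis.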
HPGD inh – blocks human HPGD enzyme activity; P15428; purified HPGD, NADH fluorescence kinetic, PGE2 substrate; Potency, µM, without a hit: at the top dose activity change, negative = inhibition, usual class: inhibitors; 4.3% of 150,000 active; AID 894; also: potency is read from the fitted curve at half-maximal effect
Target sequence (P15428 whole entry, looked up): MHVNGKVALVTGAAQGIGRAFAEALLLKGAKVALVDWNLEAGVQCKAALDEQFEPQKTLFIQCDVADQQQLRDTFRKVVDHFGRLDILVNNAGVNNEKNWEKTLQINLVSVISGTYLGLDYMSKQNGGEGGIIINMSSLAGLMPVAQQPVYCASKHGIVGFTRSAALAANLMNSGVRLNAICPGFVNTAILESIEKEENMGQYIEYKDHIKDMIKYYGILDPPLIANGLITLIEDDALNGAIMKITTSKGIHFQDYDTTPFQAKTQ
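20 nM HPGD preincubated 15 min at room temperature with compound in 50 mM Tris-HCl pH 8, 0.01% Tween 20. Started with 1 mM NAD+ and 30 uM prostaglandin E2; NADH fluorescence (360/450 nm) read 5 times over 30-s intervals, last minus first.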
Lamin A splicing – LMNA splicing modulation. HeLa LMNA splicing GFP/RFP minigene ratio, 48 h. Potency, µM (titrated, usually from 46.1 µM), for the others: at the highest dose ratio change, negative = inhibition, hits mostly inhibitors. 0.01% of 200,000 active; active = well fitted inhibition curve with a large enough effect in the signal ratio, with a control signal flat, not every such curve was filed as active; inconclusive = small, poorly fitted or top-dose-only effect, or effect the other way, or a change in a side signal; the % refers to the signal ratio; also: potency is read from the fitted curve at half-maximal effect
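Read-out is the ratio of GFP to DsRed2 object intensity, acquired by 488 nm laser-scanning cytometry on HeLa lamin A-EGFP minigene reporter cells. Compound incubation 48 hrs at 37 °C in Opti-MEM with 2% FBS; DMSO 0.5% final.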
KinaseGlo FLuc – blocks Kinase-Glo luciferase, a counter-screen artifact | Kinase-Glo luciferase, ATP luminescence, 8 min | Potency, µM (doses to about 38.3 µM), for the others: at the top dose activity change, negative = inhibition, most hits filed as inhibitors | 0.28% of 200,000 active; active = well fitted inhibition curve with a large enough effect; inconclusive = small, poorly fitted or top-dose-only effect; also: potency is read from the fitted curve at half-maximal effect; nearly all actives have a fitted effect of over 60% in size
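Compounds were added to a substrate mix at pH 7.2 (50 mM imidazole, 10 uM ATP, within the enzyme's linear range), followed by Kinase-Glo detection reagent; luminescence was measured after 8 minutes at ambient temperature.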
An asterisk follows results filed as active; ? = inconclusive; / = not tested or not shown; [ ] = dose if it differs, or a comment. In the library only some 10% were active in any assay of this set; here they are far more common. Unless noted, calls follow the shape of the dose curve; as a rule, active = well fitted inhibition curve with a large enough effect (not every such curve was filed as active); inconclusive = small, poorly fitted or top-dose-only effect, or another doubt; inactive = no such curve, though single readings can be large or run the other way. Unless noted, % is scaled to controls: 0 for no effect and ±100 for the full control effect.

SMILES | ALDH1A1 block | PNC inhibitor | HPGD inh | Lamin A splicing | KinaseGlo FLuc
O=C(N/N=C/c1c[nH]c2ccccc12)c1[nH]c2ccc(Br)cc2c1-c1ccccc1 | ? | -112.3* | ? | ? | 4.6%
CCOC(=O)c1cc2c(nc1NC(=S)Nc1ccccc1)CC(C)(C)OC2 | 14.1µM* | -81.9* | -3.6% | -6.3% | 1.3%
COc1ccc(C(=O)n2nc(C)c(Br)c2C)cc1 | 10µM* | ? | -8.0% | 4.3% | -4.0%
CCCCc1c(C)nc2ccccc2c1SCCC#N | 7.08µM* | 27.5 | -26.4% | -8.4% | 5.0%
COc1ccc(C)cc1-n1nnnc1SCC(=O)Nc1cc(C)on1 | 2µM* | -23.1 | -4.1% | -9.9% | 6.7%
O=C1CC(N2CCN(Cc3ccc4c(c3)OCO4)CC2)C(=O)N1c1ccccc1 (stereo not drawn) | 15.8µM* | -7.8 | -9.8% | 19.8% | -6.2%
Cc1ccc(S(=O)(=O)n2ccc(-c3cccc(OCc4c(F)cccc4Cl)c3)n2)cc1 | 2.0% | 52.0 | -9.3% | 8.2% | -4.7%
O=[N+]([O-])c1ccccc1/C=N/NC1=NCCCCC1 | ? | 53.7 | -18.0% | 6.5% | 1.2%
CCC1(c2ccc(Cl)cc2)NC(=S)N(c2ccccc2)N1 (stereo not drawn) | 12.6µM* | -10.1 | -17.3% | -5.6% | -0.7%
CCC(=S)/C=C1\Sc2ccc3ccccc3c2N1CCCS(=O)(=O)O | -2.8% | ? | 31.6µM* | 15.9% | -8.0%
O=C1/C(=C/c2cccnc2)SC(=S)N1CC1CCCO1 (stereo not drawn) | 5.01µM* | / | / | -11.1%[46 µM] | 1.4%
COc1ccc2c(c1)-c1c(sn(-c3ccccc3)c1=S)C(C)(C)N2 | 6.5% | ? | -2.2% | ? | -0.8%
CCc1nn2cc(C(=O)c3cc(C)ccc3O)cnc2c1-c1ccc(F)cc1 | ? | ? | 15.8µM* | ? | -3.6%
CC1=NN(c2ccccc2)C(=O)/C1=C\C=C1/N(C)c2ccccc2C1(C)C | -2.7% | -25.0 | -18.8% | ? | -9.3%
Cc1ccc(S(=O)(=O)c2cc(OC(=O)c3ccco3)ccc2OC(=O)c2ccco2)cc1 | 0.5% | 47.5 | -14.5% | -13.7% | -0.7%
CNC(=O)CCCCCNS(=O)(=O)c1ccc(C)cc1 | -1.7% | 42.8 | -6.5% | -4.0% | 3.4%
O=C1COc2cc(S(=O)(=O)NCc3ccco3)c(Cl)cc2N1 | / | / | / | -5.3%[46 µM] | /
Cc1nc2cc(N)ccc2n1C1CCCCC1 | ? | / | / | / | -2.9%
CC1CCN(S(=O)(=O)c2ccc(N3CCCCS3(=O)=O)cc2)CC1 | / | / | / | 10.6%[46 µM] | /
COc1ccc(NC(=O)/C(=C/c2ccc(OC(C)=O)c(OC)c2)NC(C)=O)cc1 | 3.98µM* | 49.9 | -14.2% | 2.6% | -1.6%
COc1ccc(CNC(=O)C2CCN(C(=O)N3CCOc4ccc(Cl)cc43)CC2)cc1 | / | / | / | 3.8%[46 µM] | /
O=C(NCc1cccc(C(F)(F)F)c1)c1cc(Cl)ccc1Cl | 6.8% | -108.3* | 28.2µM* | ? | 1.3%
CC(C)(C)c1ccc(/C=C/C(=O)c2ccc(NC3=NCCCS3)cc2)cc1 | 20.1% | -0.7 | 20µM* | ? | 4.2%
O=C1CCCc2[nH]c(-c3ccccc3)nc21 | 2.0% | / | / | / | ?
Cn1c(-c2ccc(F)cc2)cnc1NCc1cccc(F)c1 | 6.31µM* | 65.1 | 15.8µM* | -1.4% | -3.3%
SMILES | ALDH1A1 block | PNC inhibitor | HPGD inh | Lamin A splicing | KinaseGlo FLuc
C=CCNC(=O)CSc1cc([N+](=O)[O-])cc(S(=O)(=O)Cc2ccccc2)c1 | 4.47µM* | 13.8 | ? | 9.5% | 1.5%
COc1ccc(C)cc1-n1nnnc1SCc1nc2ccccc2s1 | 11.2µM* | -2.2 | -21.6% | ? | -5.9%
CCCCOC(=O)C1CN(c2ccccc2)N=C1C(=O)OCC (stereo not drawn) | -1.6% | ? | ? | -14.0% | 8.4%
O=C(NCc1ccco1)C12CN(Cc3ccccc3)CC1C(c1cccc([N+](=O)[O-])c1)=NO2 (stereo not drawn) | -5.7% | -86.1* | -9.3% | 4.5% | -3.6%
Cc1ccc(C)n1CCN1CCN(C(=O)c2ccco2)CC1 | 0.0% | ? | -2.1% | 24.2% | -1.6%
Cc1cc(=O)[nH]c2cc(O)ccc12 | ? | ? | ? | 0.5% | 2.6%
CCN(CC)C(=O)c1ccc(Nc2nnc(C)c3ccccc23)cc1 | 3.98µM* | -24.5 | 2.24µM* | -12.8% | 11.2µM*
COC(=O)N(/C=C/c1ccc(OC)cc1)CCc1ccc(OC)c(OC)c1 | 1.3%[13.5 µM] | / | / | / | /
CCc1nc2sc3ccccc3c(=O)c2c(=O)n1CCOC | ? | 73.8 | -9.5% | 6.5% | -0.4%
CN(C(=O)c1ccc(-c2nn(C)c(=O)c3ccccc23)cc1)c1ccccc1 | -3.8% | -12.6 | 7.94µM* | 0.8% | -1.4%
CCCC[C@@H]1C[C@H]1C(NS(=O)(=O)c1cccc2cccnc12)c1ccc(-c2ccccc2)cc1 (stereo partly drawn) | -4.1% | / | -6.6% | / | 0.7%
O=C(c1ccc(Cc2nc3ccccc3[nH]2)cc1)N1CCCCC1 | -7.2% | / | 15.8µM* | / | -2.9%
Nc1n[nH]c(C2CCCCC2)n1 | 1.4% | / | / | / | -5.8%
Cc1nonc1OC(C)CNc1ccc([N+](=O)[O-])cc1 (stereo not drawn) | ? | ? | 28.2µM* | 27.0% | -4.9%
Nc1ncc(S(=O)(=O)N2CCN(c3ccccc3)CC2)cn1 | / | / | / | -3.4%[46 µM] | /
Cc1nn(C)cc1/C=N/NC(=S)Nc1ccccc1 | 25.1µM* | -0.5 | 28.2µM* | -3.4% | -13.9%
O=C(c1ccc(-n2cnnn2)cc1)N1CCCCC1 | ? | 35.5 | 15.8µM* | 2.7% | 1.8%
COc1ccc(CC(=O)Nc2nccs2)cc1OC | 14.7% | 96.5 | -19.7% | ? | 1.3%
COC(=O)c1sc2cccc(F)c2c1S(=O)(=O)Nc1cc(C)c(Cl)cc1OC | / | / | / | -15.1%[46 µM] | /
COC(=O)c1ccc(CN2CCN(CC=C(C)C)C(CCO)C2)cc1 (stereo not drawn) | 20µM* | / | / | 19.7%[46 µM] | 1.0%
COc1ccc(C=O)cc1OS(=O)(=O)c1ccccc1[N+](=O)[O-] | -6.7% | ? | 20µM* | 2.4% | 1.8%
O=C(OCC(=O)N1CCN(C(=O)c2ccco2)CC1)c1ccccc1C(=O)c1ccccc1 | -5.1% | -20.4 | -1.3% | -2.3% | -1.2%
O=C(NCCOc1ccccc1)O[C@@H]1C(=O)c2cc(Br)ccc2O[C@H]1c1ccc2c(c1)OCO2 | 1.8% | / | -7.5% | / | 0.7%
N#C/C(=C\c1cccs1)C(=O)c1ccccc1Cl | 22.4µM* | / | / | / | /
Cc1ccc(C(=O)n2nc(C)c(S(=O)(=O)N3CCCCCC3)c2C)cc1C | / | / | / | -3.6%[46 µM] | /
COc1ccc(N(C)C(=S)Nc2ccc3nc(C)c(C)nc3c2)cc1 | 10µM* | 15.2 | -10.0% | -12.9% | 4.6%

Assay outcomes as filed in PubChem BioAssay.
